Laboratory results reported in the supplement of paper PMC7801607.

system: Plasmodium falciparum NF54 stage IV/V gametocytes; assay: % inhibition of gametocyte viability (luciferase reporter); higher = more inhibition; conditions: 1 µM; 48 h
Outline: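 Luminescence from 30 µL lysate combined with 30 µL Promega luciferin substrate was recorded on a GloMax-Multi+ reader using 10 s integration. The lysate came from stage IV/V NF54-Pfs16-GFP-Luc gametocytes (2% gametocytaemia, 2% haematocrit) held with compound at 1 or 5 µM for 48 h at 37 °C under stationary, hypoxic conditions. Percent inhibition was normalised against controls run once.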

Compound	% inhibition of gametocyte viability [%]
Clc1cc2nc(C3CCNCC3)n(Cc3ccc(CNCCc4cnc[nH]4)cc3)c2cc1Cl	< 0
O=c1cc(OCc2ccccc2)ccn1Cc1ccccc1	< 0
Cc1cc(CCCOc2c(C)cc(-c3noc(C(F)(F)F)n3)cc2C)on1	10.6
CCC(C)n1ncn(-c2ccc(N3CCN(c4ccc(OCC5COC(Cn6cncn6)(c6ccc(Cl)cc6Cl)O5)cc4)CC3)cc2)c1=O (stereo unspecified)	< 0
O=C(O)c1ccccc1Sc1ncnc2sc3c(c12)CCC3	< 0
Cc1nc(Nc2ccc(F)cc2)nc(N2CCc3ccccc3C2C)c1C (stereo unspecified)	< 0
NC(=O)c1nccn([C@@H]2O[C@H](CO)[C@@H](O)[C@H]2O)c1=O	7.58
Nc1nc(F)nc2c1ncn2[C@H]1O[C@@H](CO)[C@H](O)[C@@H]1O	4.93
NC(=S)N/N=C/c1ncccc1N	1.59
CCCC1(C2CC2)c2cc(Cl)ccc2NC(=O)N1C (stereo unspecified)	0.472
COc1cc(C(C(=O)NC2CCCCC2)N(C(=O)Cc2c[nH]c3ccccc23)c2ccc(C(C)C)cc2)cc(OC)c1OC (stereo unspecified)	1.84
Oc1cccc(C(Nc2nccs2)c2ccc3cccnc3c2O)c1 (stereo unspecified)	7.2
COc1ccc(C)cc1NC(=O)c1ccc(S(=O)(=O)N2CCCCC2)cc1	< 0
CCC[C@H](NC(=O)[C@@H]1[C@H]2CCC[C@H]2CN1C(=O)[C@@H](NC(=O)[C@@H](NC(=O)c1cnccn1)C1CCCCC1)C(C)(C)C)C(=O)C(=O)NC1CC1	3.5
O=C(CSc1nnc(Br)n1-c1ccc(C2CC2)c2ccccc12)Nc1ccc(C(=O)O)cc1Cl	< 0
CC(C)(C)c1ccc(C(Cn2cccc(C(F)(F)F)c2=O)NC2Cc3ccccc3C2)cc1 (stereo unspecified)	< 0
O=C1NC(=O)C(Br)=C1Br	< 0
CC(C)Nc1nc2cc(Cl)c(Cl)cc2n1[C@H]1O[C@@H](CO)[C@H](O)[C@@H]1O	< 0
C=C[C@]1(C)C[C@@H](OC(=O)CS[C@@H]2C[C@H]3CC[C@@H](C2)N3C)[C@]2(C)[C@H](C)CC[C@]3(CCC(=O)[C@H]32)[C@@H](C)[C@@H]1O	< 0

Compound	% inhibition of gametocyte viability [%]
CCCCCCC1c2ccc(O)cc2Oc2cc(O)ccc21	< 0
O=C(NCc1ncc(C(F)(F)F)cc1Cl)c1c(Cl)cccc1Cl	< 0
CN(C)CCNC(=O)c1cccc2cccnc12	< 0
CC(C)CCN1C(=O)C(C2=NS(=O)(=O)c3cc(NS(C)(=O)=O)ccc3N2)=C(O)[C@@H]2[C@H]3CC[C@H](C3)[C@@H]21	1.44
CC(C)(C)c1ccc(C(=O)NC(=O)N2CCCc3ccccc32)cc1	< 0
Cc1nc2ccc(Oc3ccccc3)cc2c2c1CCN2CCc1ccccc1	33
Cc1c(OCC(F)(F)F)ccnc1CS(=O)c1nc2ccccc2[nH]1 (stereo unspecified)	< 0
O=C(CP(=O)(O)O)NCCc1cccc(Oc2ccccc2)c1	< 0
N[C@@H]1CN(c2c(F)cc3c(=O)c(C(=O)O)cn([C@@H]4C[C@@H]4F)c3c2Cl)CC12CC2	0.138
CCOC(=O)Nc1cc(NC(C)CC(C)CN(CC)CC)c2nc(-c3ccccc3)c(-c3ccccc3)nc2n1 (stereo unspecified)	< 0
O=S(=O)(NCB(O)O)c1cc2c(Cl)ccc(Cl)c2s1	< 0
CN(C)CC(=O)Nc1ccc2[nH]c(=O)c3ccccc3c2c1	< 0
Cc1nc(-c2ccc(C3N(C)c4ccc(F)cc4C(=O)N3c3ccccc3)s2)cs1 (stereo unspecified)	< 0
CCc1cc(Nc2cc(=O)n(CCN3CCN(C(=O)c4ccccc4)CC3)c(=O)[nH]2)ccc1C	< 0
CCOC(=O)N[C@@H]1CC[C@@H]2[C@@H](C1)C[C@H]1C(=O)O[C@H](C)[C@H]1[C@H]2/C=C/c1ccc(-c2cccc(F)c2)cn1	7.62
O=C(N[C@H](Cc1cccc2ccccc12)C(=O)NCCc1c[nH]cn1)C1Cc2ccccc2C1	< 0
Cc1nc(N(C)C(=O)Cc2ccc(-c3ccccn3)cc2)sc1S(N)(=O)=O	17.6
COc1ccc(C[C@@H](C)[C@@H](C)Cc2ccc(OC)c(OC)c2)cc1OC	< 0
Nc1nnnn1CCOc1c2[nH]c3ccc(Cl)cc3c2cc2c1[nH]c1ccc(Cl)cc12	< 0

same assay, conditions: 5 µM; 48 h

Compound	% inhibition of gametocyte viability [%]
Clc1cc2nc(C3CCNCC3)n(Cc3ccc(CNCCc4cnc[nH]4)cc3)c2cc1Cl	< 0
O=c1cc(OCc2ccccc2)ccn1Cc1ccccc1	< 0
Cc1cc(CCCOc2c(C)cc(-c3noc(C(F)(F)F)n3)cc2C)on1	< 0
CCC(C)n1ncn(-c2ccc(N3CCN(c4ccc(OCC5COC(Cn6cncn6)(c6ccc(Cl)cc6Cl)O5)cc4)CC3)cc2)c1=O (stereo unspecified)	< 0
O=C(O)c1ccccc1Sc1ncnc2sc3c(c12)CCC3	< 0
Cc1nc(Nc2ccc(F)cc2)nc(N2CCc3ccccc3C2C)c1C (stereo unspecified)	< 0
NC(=O)c1nccn([C@@H]2O[C@H](CO)[C@@H](O)[C@H]2O)c1=O	< 0
Nc1nc(F)nc2c1ncn2[C@H]1O[C@@H](CO)[C@H](O)[C@@H]1O	35.8
NC(=S)N/N=C/c1ncccc1N	5.86
CCCC1(C2CC2)c2cc(Cl)ccc2NC(=O)N1C (stereo unspecified)	< 0
COc1cc(C(C(=O)NC2CCCCC2)N(C(=O)Cc2c[nH]c3ccccc23)c2ccc(C(C)C)cc2)cc(OC)c1OC (stereo unspecified)	18.1
Oc1cccc(C(Nc2nccs2)c2ccc3cccnc3c2O)c1 (stereo unspecified)	57.3
COc1ccc(C)cc1NC(=O)c1ccc(S(=O)(=O)N2CCCCC2)cc1	< 0
CCC[C@H](NC(=O)[C@@H]1[C@H]2CCC[C@H]2CN1C(=O)[C@@H](NC(=O)[C@@H](NC(=O)c1cnccn1)C1CCCCC1)C(C)(C)C)C(=O)C(=O)NC1CC1	< 0
O=C(CSc1nnc(Br)n1-c1ccc(C2CC2)c2ccccc12)Nc1ccc(C(=O)O)cc1Cl	< 0
CC(C)(C)c1ccc(C(Cn2cccc(C(F)(F)F)c2=O)NC2Cc3ccccc3C2)cc1 (stereo unspecified)	3.42
O=C1NC(=O)C(Br)=C1Br	11.4
CC(C)Nc1nc2cc(Cl)c(Cl)cc2n1[C@H]1O[C@@H](CO)[C@H](O)[C@@H]1O	< 0
C=C[C@]1(C)C[C@@H](OC(=O)CS[C@@H]2C[C@H]3CC[C@@H](C2)N3C)[C@]2(C)[C@H](C)CC[C@]3(CCC(=O)[C@H]32)[C@@H](C)[C@@H]1O	< 0

Compound	% inhibition of gametocyte viability [%]
CCCCCCC1c2ccc(O)cc2Oc2cc(O)ccc21	< 0
O=C(NCc1ncc(C(F)(F)F)cc1Cl)c1c(Cl)cccc1Cl	< 0
CN(C)CCNC(=O)c1cccc2cccnc12	10.1
CC(C)CCN1C(=O)C(C2=NS(=O)(=O)c3cc(NS(C)(=O)=O)ccc3N2)=C(O)[C@@H]2[C@H]3CC[C@H](C3)[C@@H]21	8.86
CC(C)(C)c1ccc(C(=O)NC(=O)N2CCCc3ccccc32)cc1	< 0
Cc1nc2ccc(Oc3ccccc3)cc2c2c1CCN2CCc1ccccc1	63.3
Cc1c(OCC(F)(F)F)ccnc1CS(=O)c1nc2ccccc2[nH]1 (stereo unspecified)	< 0
O=C(CP(=O)(O)O)NCCc1cccc(Oc2ccccc2)c1	< 0
N[C@@H]1CN(c2c(F)cc3c(=O)c(C(=O)O)cn([C@@H]4C[C@@H]4F)c3c2Cl)CC12CC2	< 0
CCOC(=O)Nc1cc(NC(C)CC(C)CN(CC)CC)c2nc(-c3ccccc3)c(-c3ccccc3)nc2n1 (stereo unspecified)	51.1
O=S(=O)(NCB(O)O)c1cc2c(Cl)ccc(Cl)c2s1	< 0
CN(C)CC(=O)Nc1ccc2[nH]c(=O)c3ccccc3c2c1	4.93
Cc1nc(-c2ccc(C3N(C)c4ccc(F)cc4C(=O)N3c3ccccc3)s2)cs1 (stereo unspecified)	< 0
CCc1cc(Nc2cc(=O)n(CCN3CCN(C(=O)c4ccccc4)CC3)c(=O)[nH]2)ccc1C	9.16
CCOC(=O)N[C@@H]1CC[C@@H]2[C@@H](C1)C[C@H]1C(=O)O[C@H](C)[C@H]1[C@H]2/C=C/c1ccc(-c2cccc(F)c2)cn1	27.4
O=C(N[C@H](Cc1cccc2ccccc12)C(=O)NCCc1c[nH]cn1)C1Cc2ccccc2C1	2.07
Cc1nc(N(C)C(=O)Cc2ccc(-c3ccccn3)cc2)sc1S(N)(=O)=O	< 0
COc1ccc(C[C@@H](C)[C@@H](C)Cc2ccc(OC)c(OC)c2)cc1OC	< 0
Nc1nnnn1CCOc1c2[nH]c3ccc(Cl)cc3c2cc2c1[nH]c1ccc(Cl)cc12	31.2
